Several values for one entry are separate records, joined by “and”; a condition that tells them apart may be missing. Equal entries are not always repeated. Records with an inconclusive call do not appear. Unmarked numbers belong to inactive results. Activity calls are given as the source filed them. Calls come from the whole dose curve; as a rule, active = well fitted cell-killing curve with a large enough effect; inconclusive = small, poorly fitted or top-dose-only effect; inactive = flat fitted curve, though single readings scatter.

Activity (max response) and Potency data for 38 compounds are collected here from PubChem BioAssay (NCATS).

A short description of assay [1]: Cellular viability qHTS for adrenocortical cancer (ACC) cell line SW-13 (AID 1963989).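 For Activity (max response): cells grown in serum-free medium with ITS supplement; % is set by controls: 0 for no effect and ±100 for the full control effect.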 Note: nearly all actives have a fitted effect of over 65% in size. As to conditions: SW-13 ACC cells viability, CellTiter-Glo, 48 h; activity (max response): hits give low values. Put shortly: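 Here, serum-free SW-13 cultures were dosed up to 46 uM. Following 48 h, ATP-dependent luminescence (CellTiter-Glo) reported viable cells, and logistic modeling produced IC50 values.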
A general note: Quantitative high-throughput screening tests each substance at several concentrations.

A short description of assay [2]: Cellular viability qHTS for adrenocortical cancer (ACC) cell line NCI-H295R (AID 1963990). Note: nearly all actives have a fitted effect of over 60% in size. Put shortly:
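Viability of NCI-H295R after 48 h of treatment (final up to 46 uM) measured through cellular ATP luminescence.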
Potency is the fitted concentration of half-maximal effect.

For `COC(=O)C1=C(C)NC(C)=C(C(=O)OCCc2ccc(N3CCN(C(c4ccccc4)c4ccccc4)CC3)cc2)C1c1cccc([N+](=O)[O-])c1` (stereo unspecified), the activity (max response) in assay [1] was 7.28%. For the same compound, in assay [2], the Potency entry is “inactive”.

For `CCCc1c(OCCCCc2nn[nH]n2)ccc(C(C)=O)c1O`, in assay [1], the activity (max response) was -4.43%. In assay [2], the Potency entry is “inactive”.

For `Cc1cccc(-c2[nH]ncc2-c2ccc(F)c(-c3cnn(CCO)c3)c2)n1`, the activity (max response) in assay [1] is -6.75%. Besides, in assay [2], the Potency entry is “inactive”.

For the compound `OC[C@H]1O[C@@H](Oc2cc(O)cc(/C=C/c3ccc(O)cc3)c2)[C@H](O)[C@@H](O)[C@@H]1O`, the activity (max response) in assay [1] is 7.59%. For the same compound, the Potency entry in assay [2] was “inactive”.

For `CCc1oc2ccccc2c1C(=O)c1cc(Br)c(O)c(Br)c1`, the Potency in assay [1] and in assay [2] was 7.31 µM (active) throughout.

As to `O=c1c(-c2ccc(O)cc2)coc2cc(O[C@@H]3O[C@H](CO)[C@@H](O)[C@H](O)[C@H]3O)ccc12`, the activity (max response) in assay [1] was -7.43%. Besides, the Potency entry in assay [2] is “inactive”.

Turning to `Cc1ccc(/C(=C\CN2CCCC2)c2ccccn2)cc1`, the activity (max response) in assay [1] is 2.73%. Moreover, in assay [2], the Potency result was “inactive”.

Take `O=C(O)CN1C(=O)c2cccc3cccc(c23)C1=O`: the activity (max response) in assay [1] is -3.53%. Further, the Potency entry in assay [2] is “inactive”.

With `CCN(CC)c1ccc(C(=C2C=CC(=[N+](CC)CC)C=C2)c2cc(S(=O)(=O)O)ccc2S(=O)(=O)[O-])cc1`, the Potency in assay [1] is 8.2 µM (active); in assay [2], 7.31 µM (active).

For `Nc1ccncc1N`, the activity (max response) in assay [1] was -0.994%. Moreover, in assay [2], the Potency entry is “inactive”.

With `C[C@H](CS)C(=O)N1CCC[C@H]1C(=O)O`, in assay [1], the activity (max response) was -1.14%. Besides, in assay [2], the Potency entry is “inactive”.

On to `CN(C)C(=O)CNC(=O)Cc1ccccc1`, for which the activity (max response) in assay [1] is -6.74%. Also, the Potency result in assay [2] was “inactive”.

Consider `CC(C)C[C@H](CC(=O)O)C(=O)N[C@@H](Cc1c[nH]c2ccccc12)C(=O)N[C@@H](C)c1ccccc1`, for which, in assay [1], the activity (max response) was 0.614%. In assay [2], the Potency result was “inactive”.

For the compound `C#CC1(O)CC[C@H]2[C@@H]3CCC4=CCCC[C@@H]4[C@H]3CC[C@@]21C` (stereo partly specified), in assay [1], the activity (max response) was 6.47%. Also, in assay [2], the Potency result was “inactive”.

As for `CN/C(=C\[N+](=O)[O-])NCCSCc1csc(CN(C)C)n1`, in assay [1], the activity (max response) was 7.35%. Also, the Potency entry in assay [2] is “inactive”.

As for `CCC(C(=O)OCCN1CCOC(c2ccccc2)C1C)c1ccccc1` (stereo unspecified), in assay [1], the activity (max response) is 3.6%. The Potency entry in assay [2] is “inactive”.

For `CN(C)c1ccc(C(=C2C=CC(=[N+](C)C)C=C2)c2ccccc2)cc1`, the Potency is 0.82 µM (active) in assay [1] and 0.92 µM (active) in assay [2].

As to `CC(C)C(N)C(=O)OCC(CO)OCn1cnc2c(=O)[nH]c(N)nc21` (stereo unspecified), the activity (max response) in assay [1] is -23%. In assay [2], the Potency result was “inactive”.

Take `CCCCCC1Nc2cc(C(F)(F)F)c(S(N)(=O)=O)cc2S(=O)(=O)N1` (stereo unspecified): in assay [1], the activity (max response) was 4.72%. For the same compound, the Potency result in assay [2] was “inactive”.

For `CCc1oc2ccccc2c1C(=O)c1cc(I)c(O)c(I)c1`, the Potency in assay [1] was 5.8 µM (active); in assay [2], 6.51 µM (active).

In the case of `C[C@@H]1CCN(C(=O)CC#N)C[C@@H]1N(C)c1ncnc2[nH]ccc12`, the activity (max response) in assay [1] is -8.3%. Besides, the Potency entry in assay [2] is “inactive”.

`CN1CCN(C2=Nc3ccccc3Sc3ccc(Cl)cc32)CC1`: the activity (max response) in assay [1] is -24.6%. The Potency entry in assay [2] was “inactive”.

On to `CCN(CC)CCOc1ccccc1C(=O)CCc1ccccc1`, for which the activity (max response) in assay [1] is -19.2%. Further, in assay [2], the Potency result was “inactive”.

With `COc1c(C)cc(NC(=O)c2nn(Cc3ccc(F)cc3)c3c2CN(C(=O)c2ccc[nH]2)C[C@]3(C)C(N)=O)cc1C`, in assay [1], the activity (max response) is -5.75%. Also, in assay [2], the Potency entry is “inactive”.

In the case of `CCN(CC)CCOC(=O)C(c1ccccc1)c1ccccc1`, the activity (max response) in assay [1] was 0.334%. For the same compound, the Potency entry in assay [2] was “inactive”.

Take `CO[C@@]1(NC(=O)Cc2cccs2)C(=O)N2C(C(=O)O)=C(COC(N)=O)CS[C@@H]21`: the activity (max response) in assay [1] is 12.4%. Further, the Potency entry in assay [2] is “inactive”.

Turning to `CCCCOCCOCCOCc1cc2c(cc1CCC)OCO2`, the activity (max response) in assay [1] is 0.496% and -9.13%. For the same compound, in assay [2], the Potency result was “inactive”.

For `C[C@@H]1C[C@H]2[C@@H]3CCC4=CC(=O)C=C[C@]4(C)[C@@]3(F)[C@@H](O)C[C@]2(C)[C@@]1(O)C(=O)CO`, in assay [1], the activity (max response) is 6.21% and 9.17%. In addition, in assay [2], the Potency result was “inactive”.

In the case of `C#C[C@]1(O)CC[C@H]2[C@@H]3CCC4=CC(=O)CC[C@@H]4[C@H]3CC[C@@]21CC`, in assay [1], the activity (max response) was -2.48% and -7.29%. In addition, the Potency entry in assay [2] was “inactive”.

In the case of `C/C(=C\C(=O)Nc1ccccc1C(=O)O)c1ccc2ccccc2c1`, the Potency in assay [1] is 12.6 µM (active); in assay [2], 28.2 µM (active).

For the compound `Cc1c(I)c(=O)n(-c2ccccc2)n1C`, in assay [1], the activity (max response) is 0.251%. For the same compound, the Potency result in assay [2] is “inactive”.

Consider `c1ccc(CCNc2nc(-c3ccccc3)cs2)cc1`, for which, in assay [1], the activity (max response) is -5.01%. For the same compound, in assay [2], the Potency result is “inactive”.

In the case of `OCCOCCN1CCN(C2=Nc3ccccc3Sc3ccccc32)CC1`, the activity (max response) in assay [1] was -9.48%. Besides, the Potency entry in assay [2] was “inactive”.

For the compound `O=C(c1cc(O)c(O)c(O)c1)c1ccc(O)c(O)c1O`, the activity (max response) in assay [1] was 4.03%. In assay [2], the Potency result was “inactive”.

Consider `CC(C)(CO)n1cc(C(=O)c2cncc(NC(=O)Cc3ccc(Cl)cn3)c2)c2cnc(N)nc21`, for which, in assay [1], the activity (max response) was -13.5%. Besides, the Potency result in assay [2] was “inactive”.

As for `CC(=O)[C@@]1(O)CC[C@H]2[C@@H]3CCC4=CC(=O)CC[C@]4(C)[C@H]3CC[C@@]21C`, the activity (max response) in assay [1] is -6.65%. The Potency result in assay [2] was “inactive”.

Regarding `CC(O)Cn1cnc2c1c(=O)n(C)c(=O)n2C` (stereo unspecified), in assay [1], the activity (max response) was -7.87%. For the same compound, the Potency entry in assay [2] is “inactive”.

As for `CN[C@@H](C)C(=O)N[C@H](C(=O)N1CCC[C@H]1C(=O)Nc1sc(-c2ncco2)nc1-c1ccccc1)C1CCCCC1`, the activity (max response) in assay [1] is -5.71%. Moreover, the Potency result in assay [2] was “inactive”.
